Assay outcomes deposited in PubChem BioAssay by Broad Institute.
C diff HTS – C. difficile growth inhibitors, primary screen, HTS. 86,000 tested, 0.25% active. AID 1259249, 2017. growth activity, negative = inhibition, % at 16 µg/mL (by protocol). Clostridium difficile clinical isolate growth, OD600, 24 h; stronger effect = lower value;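 active means mean growth activity at or below -80% and every replicate also at or below -80%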;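 further: 0% = DMSO wells and -100% = levofloxacin 16 µg/mL wells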
Pf Dd2 inh – P. falciparum Dd2 growth inhibitors, primary screen, SYBR Green fluorescence, single dose replicates | 72 h; stronger effect = lower value | activity change, % at 10 µM | 94,000 tested, 2.3% active; in the data active means activity change below about -80%
* hit, by the source's call; ! = not active in a repeat. Most compounds without a hit are left out; they make up all but 2.4% or so of the library.

C/C=C/c1cnc2c(c1)C(=O)N([C@@H](C)CO)C[C@H](C)[C@H](CN(C)C(=O)Nc1c(C)noc1C)O2 was read as C diff HTS -0.7 and Pf Dd2 inh -1.8.
C[C@@H]1CCCCO[C@H](CN(C)C)[C@H](C)CN([C@H](C)CO)C(=O)c2cc(NC(=O)NC3CCCCC3)ccc2O1 was read as C diff HTS -5.3 and Pf Dd2 inh -22.1.
COc1ccc(NC(=O)Nc2cccc3c2O[C@H](CN(C)Cc2ccc(C(=O)Nc4ccccc4N)cc2)[C@H](C)CN([C@@H](C)CO)C3=O)cc1 was read as C diff HTS 22.5 and Pf Dd2 inh -93.5*.
C[C@H](O)C#Cc1cnc2c(c1)C(=O)N([C@H](C)CO)C[C@H](C)[C@@H](CN(C)C(=O)c1ccccc1)O2 was read as C diff HTS -2.3 and Pf Dd2 inh 8.6.
`C[C@@H]1CCCCO[C@@H](CN(C)CC2CCCCC2)[C@@H](C)CN([C@@H](C)CO)C(=O)c2cc(NC(=O)Nc3cccc4ccccc34)ccc2O1` gave C diff HTS -5.0 and Pf Dd2 inh -82.1*.
For COc1cccc(-c2ccc3c(c2)[C@@H]2[C@@H](CCN2C(=O)C2CC2)[C@H](CO)N3)c1 the results were C diff HTS 2.8 and Pf Dd2 inh -75.5.
Screening C[C@H](CO)N1C[C@H](C)[C@H](CN(C)Cc2ccccc2)Oc2c(NC(=O)Nc3ccc(C(F)(F)F)cc3)cccc2C1=O returned C diff HTS 13.1 and Pf Dd2 inh -0.4.
For C[C@@H]1CN([C@@H](C)CO)C(=O)CCCn2cc(nn2)CO[C@H]1CN(C)Cc1ccc(O)cc1 the results were C diff HTS -1.4 and Pf Dd2 inh 17.8.
For COc1ccc(C#Cc2ccc3c(c2)[C@H]2[C@H](CCN2Cc2nccs2)[C@H](CO)N3)cc1 the results were C diff HTS 29.6 and Pf Dd2 inh -84.7*.
`C[C@H](CO)N1C[C@H](C)[C@H](CN(C)C(=O)c2cc(Cl)cc(Cl)c2)OCc2ccccc2-c2ccccc2C1=O` gave C diff HTS -8.0 and Pf Dd2 inh -63.4.
Screening O=C(Nc1ccc(Cl)cc1)N1[C@@H]2CNC[C@H]1C2c1ccc(-c2ccccc2)cc1 (some centres not stated) returned C diff HTS -3.3 and Pf Dd2 inh -9.1.
O=C(C[C@@H]1C=C[C@@H](NC(=O)Cc2cccnc2)[C@H](CO)O1)Nc1ccccc1 was read as Pf Dd2 inh 16.8.
O=C(C[C@H]1CC[C@H]2[C@@H](COC[C@@H](O)CN2C(=O)Nc2ccc(F)cc2)O1)NC1Cc2ccccc2C1 was read as Pf Dd2 inh -2.0.
`Cc1ccccc1S(=O)(=O)N1[C@@H](C#N)[C@H](c2ccc(C#CC3CCCC3)cc2)[C@@H]1CO` gave C diff HTS -4.0 and Pf Dd2 inh -54.8.
`C[C@@H]1CN([C@H](C)CO)S(=O)(=O)c2ccc(C#Cc3ccccc3)cc2O[C@H]1CN(C)C(=O)C1CC1` gave C diff HTS -16.0 and Pf Dd2 inh -79.3.
Screening COc1ccc2c3c([nH]c2c1)[C@@H](CO)N(Cc1ccccc1)CC31CCN(C(=O)c2cccnc2)CC1 returned C diff HTS 1.3 and Pf Dd2 inh -89.9*.
C[C@H]1CCCCO[C@H](CN(C)Cc2ccc3c(c2)OCO3)[C@@H](C)CN([C@@H](C)CO)C(=O)c2cc(NC(=O)Nc3cccc4ccccc34)ccc2O1 was read as C diff HTS 22.5 and Pf Dd2 inh -75.8.
For COc1ccc2c3c(n(C)c2c1)[C@@H](CO)N(C(=O)C1CCC1)CC31CN(C(=O)Nc2cccc(F)c2)C1 the results were C diff HTS 7.4 and Pf Dd2 inh -87.2*.
For COc1ccc2c3c([nH]c2c1)[C@@H](CO)N(Cc1cccnc1)CC31CCN(C(=O)c2cccnc2)CC1 the results were C diff HTS 4.9 and Pf Dd2 inh -15.5.
`CC(=O)N1[C@@H](CO)[C@@H](c2ccccc2)C12CN(C(=O)c1ccc3c(c1)OCO3)C2` gave C diff HTS 9.3 and Pf Dd2 inh 31.6.
`CS(=O)(=O)N1CC2(C1)[C@H](c1ccccc1)[C@@H](CO)N2Cc1ccccn1` gave C diff HTS 0.2 and Pf Dd2 inh 0.5.
`C[C@@H]1CN([C@@H](C)CO)C(=O)c2cccc(NC(=O)CCCCCC(=O)Nc3ccccc3N)c2O[C@@H]1CN(C)Cc1ccncc1` gave C diff HTS 10.3 and Pf Dd2 inh -2.3.
C[C@H](CO)N1C[C@H](C)[C@H](CN(C)C(=O)Nc2cccc(C(F)(F)F)c2)OCc2ccccc2-c2c(n(C)c3ccccc23)C1=O was read as C diff HTS 55.1 and Pf Dd2 inh -53.0.
For CO[C@@H]1CN(C)C(=O)c2ccc(NC(=O)c3cccc(Oc4ccccc4)c3)cc2OC[C@H](C)NC[C@H]1C the results were C diff HTS -5.3 and Pf Dd2 inh -40.1.
For CCCC(=O)N1CCC2(CC1)CN(C(=O)Nc1cccc(F)c1)[C@@H](CO)c1c2c2ccc(OC)cc2n1C the results were C diff HTS -16.7 and Pf Dd2 inh -64.2.
`COc1ccc(S(=O)(=O)N(C)C[C@@H]2OCCCC[C@@H](C)Oc3ccc(NC(=O)Cc4ccccc4)cc3C(=O)N([C@@H](C)CO)C[C@H]2C)cc1` gave C diff HTS 6.9 and Pf Dd2 inh -61.4.
`O=C(Nc1ccc(C(F)(F)F)cc1)N1[C@@H]2CNC[C@H]1C2c1ccc(-c2ccccc2)cc1` (some centres not stated) gave C diff HTS -98.9*! and Pf Dd2 inh -29.4.
Screening C[C@@H]1CN([C@H](C)CO)C(=O)c2cc(NC(=O)Nc3cccc4ccccc34)ccc2O[C@@H](C)CCCCO[C@@H]1CN(C)Cc1ccc2c(c1)OCO2 returned Pf Dd2 inh -89.0*.
For O=C(O)C[C@H]1C[C@H]2c3cc(NC(=O)CC4CC4)ccc3O[C@H]2[C@@H](CO)O1 the results were C diff HTS -0.9 and Pf Dd2 inh 4.4.
`C[C@@H]1CCCCO[C@@H](CN(C)C(=O)Nc2ccc3c(c2)OCO3)[C@@H](C)CN([C@H](C)CO)C(=O)c2cc(NC(=O)Nc3ccc(F)cc3)ccc2O1` gave C diff HTS 0.5 and Pf Dd2 inh 8.4.
C[C@H](CO)N1C[C@H](C)[C@H](CN(C)Cc2ccc(C(=O)Nc3ccccc3N)cc2)Oc2ccc(NC(=O)C3CC3)cc2CC1=O was read as C diff HTS -6.0 and Pf Dd2 inh -33.4.
COc1ccc(S(=O)(=O)N2CCC3(CC2)CN(Cc2ccncc2)[C@H](CO)c2[nH]c4cc(OC)ccc4c23)cc1 was read as C diff HTS -8.3 and Pf Dd2 inh -87.8*.
For COc1ccc(CN2CC3(CCN(S(=O)(=O)c4ccc(C)cc4)CC3)c3c([nH]c4cc(OC)ccc34)[C@H]2CO)cc1 the results were C diff HTS 29.6 and Pf Dd2 inh -85.7*.
C[C@H](CO)N1C[C@H](C)[C@@H](CN(C)C(=O)Nc2ccc3c(c2)OCO3)Oc2ccc(NC(=O)Nc3ccc(C(F)(F)F)cc3)cc2CC1=O was read as C diff HTS 4.5 and Pf Dd2 inh -93.0*.
For CCC(=O)Nc1ccc2c(c1)C(=O)N(C)[C@H]1CC[C@H](CC(=O)NCCc3ccncc3)O[C@H]1CO2 the results were C diff HTS -9.3 and Pf Dd2 inh 11.6.
`COc1cccc(-c2ccc3c(c2)[C@H]2[C@H](CCN2C(=O)C2CCCCC2)[C@@H](CO)N3)c1` gave C diff HTS -4.5 and Pf Dd2 inh -87.9*.
